# Inconclusive results are not listed. A number with no mark means an inactive call. Active and inactive are the calls of the source. The call rests on the fitted dose curve; in most records, active means well fitted cell-killing curve with a large enough effect; inconclusive means small, poorly fitted or top-dose-only effect; inactive means flat fitted curve, though single readings scatter.
# Assay: Compound cytotoxicity measured by an ATP content assay as a counter-screen for lead compounds in human iPSC derived neural progenitor cells (hNPCs)
# Conditions: human iPSC-derived NPC viability, ATP luminescence; series mostly up to 46.1 µM; activity, negative = cytotoxicity: at the top concentration
# Procedure, shortened: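 hNPCs (human iPSC-derived) seeded 16–20 h, then exposed to compound for 6, 24 or 72 h at 37 C. ATP-content luminescence read after 10 min at room temperature; cytotoxicity expressed as percent inhibition of viability.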
Compound,"activity, negative = cytotoxicity",Potency
c1ccc(CCNc2nc(-c3ccccc3)cs2)cc1,-5.35%,
O=C(c1ccccc1)c1ccc2n1CCC2C(=O)O (configuration not stated),6.4%,
CCCCCCCC/C=C/C(=O)O,-7.84%,
O=C(O)Cc1ccc(-c2ccccc2)cc1,0.151%,
COc1ccnc2c1CCCCC2S(=O)c1nc2ccccc2[nH]1 (configuration not stated),-9.47%,
O=C(/C=C/c1ccccc1)NCCO,3.85%,
CC(C)OC(=O)CCCC=CC[C@@H]1[C@H](C=C[C@@H](O)COc2cccc(C(F)(F)F)c2)[C@H](O)C[C@@H]1O,-18.9%,
O[C@@H](COc1cccc2ncccc12)CN1CCN(C2c3ccccc3[C@@H]3[C@H](c4ccccc42)C3(F)F)CC1 (some centres not stated),-12.7%,
CN1CC(=O)N2C(Cc3c([nH]c4ccccc34)[C@H]2c2ccc3c(c2)OCO3)C1=O (some centres not stated),-8.64%,
N#CC1(c2ccc(NC(=O)c3cccnc3NCc3ccncc3)cc2)CCCC1,-21.9%,
O=C(O)c1cc([N+](=O)[O-])ccc1NCCCc1ccccc1,-8.18%,
CCCCCCOc1ccccc1C(N)=O,16.5%,
O=C1NC(=O)C(=Cc2ccc(-c3ccc(F)cc3)o2)S1,-16.4%,
Cc1[nH]c(C=C2C(=O)Nc3ccccc32)c(C)c1CCC(=O)O,5.02%,
COc1cc2nc(N3CCN(C(=O)C4CCCO4)CC3)nc(N)c2cc1OC (configuration not stated),0.309%,
CC1=C(CO)C(=O)O[C@@H]([C@@H](C)[C@H]2CC[C@H]3[C@@H]4C[C@H]5O[C@]56[C@@H](O)C=CC(=O)[C@]6(C)[C@@H]4CC[C@]23C)C1,4.61%,

Compound,"activity, negative = cytotoxicity",Potency
CN1CC(=O)N/C1=N/C(=O)Nc1cccc(Cl)c1,-7.62%,
Cc1c(N)c(=O)n(-c2ccccc2)n1C,-10.4%,
Nc1cc(C(F)(F)F)ccc1S,,19.5 µM (active)
CN(C)CCCSc1ccccc1NC(=O)/C=C/c1ccccc1,-14.6%,
Cc1cc(O)c2ccccc2c1O,,4.89 µM (active)
O=C(/C=C/c1ccc(O)cc1)c1ccc(O)cc1O,-5.73%,
Cc1ccc(O)c(N=Nc2ccccc2)n1,,4.35 µM (active)
Cc1ccc(C(=O)c2ccc(CC(=O)O)n2C)cc1,-10.8%,
C[C@@H](N)c1ccc(C(=O)Nc2ccnc3[nH]ccc23)cc1,7.73%,
O=C1c2ccccc2-[n+]2ccc3c([nH]c4ccccc43)c21,,2.18 µM (active)
O=C(O)c1ccccc1NCCc1ccccc1,7.25%,
COc1cc(NC(C)CCCN)c2ncccc2c1 (configuration not stated),5.35%,
CC(=Cc1ccccc1)C=C1SC(=S)N(CC(=O)O)C1=O,-12.6%,
COc1ccc(-c2cc(=O)c3c(O)cc(O)cc3o2)cc1O,-5.38%,
O=C(O)c1cccc(-c2noc(-c3ccccc3F)n2)c1,,5.48 µM (active)
CC(C)(C)COc1ccc(-n2cc(C(=O)O)cn2)cc1C#N,-9.53% [at 88.3 µM],
